Experiments:
[1] = molecular target: Rho-associated protein kinase 1 (Homo sapiens) (UniProt Q13464); conditions: at 1 µM;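 note: reported values are mean percent inhibition of ROCK1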
[2] = molecular target: Rho-associated protein kinase 2 (Homo sapiens) (UniProt O75116); conditions: at 0.1 µM
[3] = molecular target: Rho-associated protein kinase 2 (Homo sapiens) (UniProt O75116); conditions: at 1 µM
[4] = molecular target: Ribosomal protein S6 kinase alpha-1 (Homo sapiens) (UniProt Q15418); conditions: at 0.1 µM
Sequence of Ribosomal protein S6 kinase alpha-1 (Homo sapiens) (Q15418 whole entry): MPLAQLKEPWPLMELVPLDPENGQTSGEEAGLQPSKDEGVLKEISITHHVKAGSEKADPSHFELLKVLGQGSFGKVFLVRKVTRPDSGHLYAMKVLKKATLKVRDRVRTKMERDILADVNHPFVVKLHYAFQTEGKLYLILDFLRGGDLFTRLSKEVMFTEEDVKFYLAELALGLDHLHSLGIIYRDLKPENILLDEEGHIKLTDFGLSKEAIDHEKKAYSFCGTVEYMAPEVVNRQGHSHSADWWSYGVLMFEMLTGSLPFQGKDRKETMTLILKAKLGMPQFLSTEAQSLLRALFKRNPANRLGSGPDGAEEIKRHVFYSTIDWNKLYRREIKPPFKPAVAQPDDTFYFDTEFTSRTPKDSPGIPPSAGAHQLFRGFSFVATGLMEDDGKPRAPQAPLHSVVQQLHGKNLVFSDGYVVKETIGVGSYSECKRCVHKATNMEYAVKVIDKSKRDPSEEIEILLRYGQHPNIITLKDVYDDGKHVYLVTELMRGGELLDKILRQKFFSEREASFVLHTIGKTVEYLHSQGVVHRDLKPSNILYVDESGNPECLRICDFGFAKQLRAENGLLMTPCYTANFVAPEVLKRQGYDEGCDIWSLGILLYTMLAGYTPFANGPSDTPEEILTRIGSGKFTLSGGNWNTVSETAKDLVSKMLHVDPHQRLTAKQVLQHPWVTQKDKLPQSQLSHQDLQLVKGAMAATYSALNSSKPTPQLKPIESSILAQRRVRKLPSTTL

[5] = molecular target: Ribosomal protein S6 kinase alpha-1 (Homo sapiens) (UniProt Q15418); conditions: at 1 µM
[6] = molecular target: Ribosomal protein S6 kinase alpha-3 (Homo sapiens) (UniProt P51812); conditions: at 0.1 µM
Sequence of Ribosomal protein S6 kinase alpha-3 (Homo sapiens) (P51812 whole entry): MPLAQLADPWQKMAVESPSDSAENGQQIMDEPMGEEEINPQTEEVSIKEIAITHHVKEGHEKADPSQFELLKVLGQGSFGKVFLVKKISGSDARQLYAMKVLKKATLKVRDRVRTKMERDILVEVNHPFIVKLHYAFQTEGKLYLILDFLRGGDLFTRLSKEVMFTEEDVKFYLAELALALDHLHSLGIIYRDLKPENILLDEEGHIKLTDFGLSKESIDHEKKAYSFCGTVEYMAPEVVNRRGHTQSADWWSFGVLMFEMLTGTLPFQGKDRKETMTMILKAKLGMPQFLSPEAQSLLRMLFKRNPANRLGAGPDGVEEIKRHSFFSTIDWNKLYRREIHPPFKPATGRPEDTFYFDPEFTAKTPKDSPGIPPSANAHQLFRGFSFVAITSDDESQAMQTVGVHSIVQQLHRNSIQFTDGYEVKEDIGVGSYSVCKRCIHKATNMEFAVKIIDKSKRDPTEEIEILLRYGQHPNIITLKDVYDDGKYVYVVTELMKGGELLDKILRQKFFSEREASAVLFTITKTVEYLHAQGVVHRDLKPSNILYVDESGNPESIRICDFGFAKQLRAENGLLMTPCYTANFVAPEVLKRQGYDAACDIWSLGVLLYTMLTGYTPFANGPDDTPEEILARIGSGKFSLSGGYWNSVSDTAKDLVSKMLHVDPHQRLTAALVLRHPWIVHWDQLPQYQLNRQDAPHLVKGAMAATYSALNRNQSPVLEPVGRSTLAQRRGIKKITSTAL

[7] = molecular target: Ribosomal protein S6 kinase alpha-3 (Homo sapiens) (UniProt P51812); conditions: at 1 µM
[8] = molecular target: Ribosomal protein S6 kinase alpha-2 (Homo sapiens) (UniProt Q15349); conditions: at 0.1 µM
Sequence of Ribosomal protein S6 kinase alpha-2 (Homo sapiens) (Q15349 whole entry): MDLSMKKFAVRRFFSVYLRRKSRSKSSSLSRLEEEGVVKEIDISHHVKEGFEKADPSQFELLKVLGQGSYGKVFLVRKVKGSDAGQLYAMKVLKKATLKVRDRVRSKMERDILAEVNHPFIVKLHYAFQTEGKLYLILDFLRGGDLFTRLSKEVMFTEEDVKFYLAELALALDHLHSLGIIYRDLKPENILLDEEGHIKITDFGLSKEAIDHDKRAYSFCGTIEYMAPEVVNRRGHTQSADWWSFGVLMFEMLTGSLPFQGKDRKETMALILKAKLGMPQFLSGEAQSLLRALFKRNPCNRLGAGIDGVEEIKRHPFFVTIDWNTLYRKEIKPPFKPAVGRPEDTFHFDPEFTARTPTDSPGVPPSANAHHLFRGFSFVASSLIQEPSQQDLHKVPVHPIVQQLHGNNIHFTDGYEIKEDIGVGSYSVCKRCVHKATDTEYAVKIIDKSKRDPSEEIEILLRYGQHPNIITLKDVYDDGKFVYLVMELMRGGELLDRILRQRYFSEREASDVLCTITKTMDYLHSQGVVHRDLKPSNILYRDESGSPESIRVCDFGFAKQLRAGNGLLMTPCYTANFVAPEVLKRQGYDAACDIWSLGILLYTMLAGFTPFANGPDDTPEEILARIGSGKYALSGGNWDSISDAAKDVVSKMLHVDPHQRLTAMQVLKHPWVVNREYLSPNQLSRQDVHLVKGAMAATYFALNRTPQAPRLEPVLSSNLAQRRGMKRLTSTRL

[9] = molecular target: Ribosomal protein S6 kinase alpha-2 (Homo sapiens) (UniProt Q15349); conditions: at 1 µM
[10] = molecular target: Ribosomal protein S6 kinase alpha-6 (Homo sapiens) (UniProt Q9UK32); conditions: at 0.1 µM
Sequence of Ribosomal protein S6 kinase alpha-6 (Homo sapiens) (Q9UK32 whole entry): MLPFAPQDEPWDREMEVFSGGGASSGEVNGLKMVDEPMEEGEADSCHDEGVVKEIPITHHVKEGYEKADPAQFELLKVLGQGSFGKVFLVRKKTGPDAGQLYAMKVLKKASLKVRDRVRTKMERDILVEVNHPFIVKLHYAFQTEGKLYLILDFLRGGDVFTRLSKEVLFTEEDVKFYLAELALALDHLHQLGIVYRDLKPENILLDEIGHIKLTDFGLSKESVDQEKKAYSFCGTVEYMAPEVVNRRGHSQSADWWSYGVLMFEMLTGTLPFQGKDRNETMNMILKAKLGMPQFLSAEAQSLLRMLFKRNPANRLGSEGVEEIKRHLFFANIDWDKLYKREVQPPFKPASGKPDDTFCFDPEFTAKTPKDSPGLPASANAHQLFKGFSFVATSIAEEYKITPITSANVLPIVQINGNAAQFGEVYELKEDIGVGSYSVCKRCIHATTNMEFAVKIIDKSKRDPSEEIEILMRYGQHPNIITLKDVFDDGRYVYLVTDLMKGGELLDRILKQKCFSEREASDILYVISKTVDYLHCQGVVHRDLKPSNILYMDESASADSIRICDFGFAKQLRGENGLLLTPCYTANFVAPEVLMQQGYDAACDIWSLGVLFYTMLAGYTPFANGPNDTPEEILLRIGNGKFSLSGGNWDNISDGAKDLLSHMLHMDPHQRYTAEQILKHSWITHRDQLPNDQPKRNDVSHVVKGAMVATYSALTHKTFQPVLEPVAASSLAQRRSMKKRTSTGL

[11] = molecular target: Ribosomal protein S6 kinase alpha-6 (Homo sapiens) (UniProt Q9UK32); conditions: at 1 µM
[12] = molecular target: T1, Serine/threonine-protein kinase Sgk1 (Homo sapiens) (UniProt O00141); conditions: at 0.1 µM
T1 sequence (whole entry): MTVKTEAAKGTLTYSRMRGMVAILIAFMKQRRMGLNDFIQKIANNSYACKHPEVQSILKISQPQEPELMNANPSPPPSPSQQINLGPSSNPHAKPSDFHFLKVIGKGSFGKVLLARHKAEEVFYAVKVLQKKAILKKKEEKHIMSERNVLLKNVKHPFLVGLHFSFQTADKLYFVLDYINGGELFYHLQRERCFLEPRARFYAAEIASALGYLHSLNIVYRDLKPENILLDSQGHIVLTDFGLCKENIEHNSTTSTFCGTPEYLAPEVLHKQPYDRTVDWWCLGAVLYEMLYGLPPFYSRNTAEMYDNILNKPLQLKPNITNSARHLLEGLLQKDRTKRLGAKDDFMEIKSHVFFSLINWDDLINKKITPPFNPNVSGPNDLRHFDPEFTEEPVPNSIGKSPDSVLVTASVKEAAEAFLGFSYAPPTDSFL

[13] = molecular target: T1, Serine/threonine-protein kinase Sgk1 (Homo sapiens); conditions: at 1 µM
[14] = molecular target: T2, Serine/threonine-protein kinase Sgk2 (Homo sapiens) (UniProt Q9HBY8); conditions: at 0.1 µM
T2 sequence (whole entry): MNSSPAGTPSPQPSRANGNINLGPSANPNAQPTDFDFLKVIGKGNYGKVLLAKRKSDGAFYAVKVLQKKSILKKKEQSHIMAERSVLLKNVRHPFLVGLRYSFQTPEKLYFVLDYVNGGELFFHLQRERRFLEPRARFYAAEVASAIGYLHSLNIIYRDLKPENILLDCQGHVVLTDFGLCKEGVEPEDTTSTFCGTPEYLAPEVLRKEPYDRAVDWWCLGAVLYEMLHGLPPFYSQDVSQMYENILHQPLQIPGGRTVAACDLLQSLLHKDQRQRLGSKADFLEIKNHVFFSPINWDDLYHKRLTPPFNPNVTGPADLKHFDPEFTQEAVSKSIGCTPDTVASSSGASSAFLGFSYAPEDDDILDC

[15] = molecular target: T2, Serine/threonine-protein kinase Sgk2 (Homo sapiens); conditions: at 1 µM
[16] = molecular target: T3, Serine/threonine-protein kinase Sgk3 (Homo sapiens) (UniProt Q96BR1); conditions: at 0.1 µM
T3 sequence (whole entry): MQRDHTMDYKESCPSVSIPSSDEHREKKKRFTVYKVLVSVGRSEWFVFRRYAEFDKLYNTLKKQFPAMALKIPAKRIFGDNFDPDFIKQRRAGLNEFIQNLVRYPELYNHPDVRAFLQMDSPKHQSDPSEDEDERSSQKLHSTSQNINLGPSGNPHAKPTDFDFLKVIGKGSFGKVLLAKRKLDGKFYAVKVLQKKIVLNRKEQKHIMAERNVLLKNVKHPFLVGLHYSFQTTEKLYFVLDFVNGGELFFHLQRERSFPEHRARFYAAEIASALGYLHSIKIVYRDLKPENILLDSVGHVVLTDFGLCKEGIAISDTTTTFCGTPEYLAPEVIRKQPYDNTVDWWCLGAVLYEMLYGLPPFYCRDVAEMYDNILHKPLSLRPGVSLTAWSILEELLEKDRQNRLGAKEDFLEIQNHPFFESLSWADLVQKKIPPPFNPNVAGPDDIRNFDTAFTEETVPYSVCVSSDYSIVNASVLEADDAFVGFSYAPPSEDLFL

[17] = molecular target: T3, Serine/threonine-protein kinase Sgk3 (Homo sapiens); conditions: at 1 µM
[18] = molecular target: 5'-AMP-activated protein kinase catalytic subunit alpha-1 (Homo sapiens) (UniProt Q13131); conditions: at 0.1 µM
Sequence of 5'-AMP-activated protein kinase catalytic subunit alpha-1 (Homo sapiens) (Q13131 whole entry, looked up): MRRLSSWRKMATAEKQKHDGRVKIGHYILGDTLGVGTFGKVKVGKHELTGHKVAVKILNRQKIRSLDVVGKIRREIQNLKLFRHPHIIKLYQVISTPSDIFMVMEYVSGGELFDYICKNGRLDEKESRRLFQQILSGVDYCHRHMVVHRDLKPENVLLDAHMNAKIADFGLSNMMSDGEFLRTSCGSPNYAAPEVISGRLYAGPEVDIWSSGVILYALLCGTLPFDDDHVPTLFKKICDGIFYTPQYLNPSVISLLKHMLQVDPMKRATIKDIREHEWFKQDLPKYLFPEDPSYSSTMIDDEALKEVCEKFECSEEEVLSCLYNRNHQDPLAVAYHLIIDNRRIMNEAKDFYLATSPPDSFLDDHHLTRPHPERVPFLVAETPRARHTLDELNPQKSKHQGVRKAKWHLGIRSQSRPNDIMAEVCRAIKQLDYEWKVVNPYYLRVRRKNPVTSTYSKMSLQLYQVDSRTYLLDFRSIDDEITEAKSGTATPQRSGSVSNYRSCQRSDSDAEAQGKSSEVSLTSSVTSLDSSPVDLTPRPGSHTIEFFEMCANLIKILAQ

[19] = molecular target: 5'-AMP-activated protein kinase catalytic subunit alpha-1 (Homo sapiens) (UniProt Q13131); conditions: at 1 µM
[20] = molecular target: 5'-AMP-activated protein kinase catalytic subunit alpha-2 (Homo sapiens) (UniProt P54646); conditions: at 0.1 µM;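 note: mean inhibition measured on the AMPK complex of alpha2, beta1 and gamma1 subunits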

Sequence of Rho-associated protein kinase 1 (Homo sapiens) (Q13464 2-1354 limits assumed): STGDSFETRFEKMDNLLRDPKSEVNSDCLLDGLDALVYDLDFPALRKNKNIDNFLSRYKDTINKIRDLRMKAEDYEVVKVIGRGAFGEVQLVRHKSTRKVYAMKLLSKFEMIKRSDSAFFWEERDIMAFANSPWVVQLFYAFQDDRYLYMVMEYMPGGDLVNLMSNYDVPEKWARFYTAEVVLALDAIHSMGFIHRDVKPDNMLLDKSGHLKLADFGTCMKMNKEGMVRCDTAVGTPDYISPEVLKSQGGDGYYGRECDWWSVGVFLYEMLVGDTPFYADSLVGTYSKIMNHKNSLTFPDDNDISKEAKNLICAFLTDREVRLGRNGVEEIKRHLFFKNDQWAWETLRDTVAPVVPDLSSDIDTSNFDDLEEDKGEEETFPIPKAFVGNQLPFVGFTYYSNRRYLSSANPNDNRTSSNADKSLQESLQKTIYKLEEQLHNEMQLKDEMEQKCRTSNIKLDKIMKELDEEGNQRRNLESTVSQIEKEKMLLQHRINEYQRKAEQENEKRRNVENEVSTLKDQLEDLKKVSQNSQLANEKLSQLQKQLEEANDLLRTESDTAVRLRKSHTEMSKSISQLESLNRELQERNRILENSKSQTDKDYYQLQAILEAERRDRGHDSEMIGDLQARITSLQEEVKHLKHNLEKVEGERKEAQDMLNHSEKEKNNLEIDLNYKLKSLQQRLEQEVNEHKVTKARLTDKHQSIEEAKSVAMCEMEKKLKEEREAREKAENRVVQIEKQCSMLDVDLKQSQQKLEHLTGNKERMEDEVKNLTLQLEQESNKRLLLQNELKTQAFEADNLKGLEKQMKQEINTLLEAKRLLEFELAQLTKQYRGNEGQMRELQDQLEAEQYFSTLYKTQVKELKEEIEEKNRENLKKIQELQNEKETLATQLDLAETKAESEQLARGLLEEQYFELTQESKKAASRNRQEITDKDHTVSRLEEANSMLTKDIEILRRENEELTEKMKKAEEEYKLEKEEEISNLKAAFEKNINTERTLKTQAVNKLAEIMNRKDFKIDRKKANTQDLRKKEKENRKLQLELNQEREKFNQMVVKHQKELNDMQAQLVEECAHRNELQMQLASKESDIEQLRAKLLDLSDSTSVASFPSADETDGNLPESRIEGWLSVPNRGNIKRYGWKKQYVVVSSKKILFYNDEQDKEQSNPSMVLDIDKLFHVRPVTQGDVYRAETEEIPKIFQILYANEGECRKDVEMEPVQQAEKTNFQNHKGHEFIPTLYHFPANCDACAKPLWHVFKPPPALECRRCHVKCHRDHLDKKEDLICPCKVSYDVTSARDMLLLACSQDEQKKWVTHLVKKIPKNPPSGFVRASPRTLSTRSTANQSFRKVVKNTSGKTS

Structure (SMILES) | inhibition [1] [%] | inhibition [2] [%] | inhibition [3] [%] | inhibition [4] [%] | inhibition [5] [%] | inhibition [6] [%] | inhibition [7] [%] | inhibition [8] [%] | inhibition [9] [%] | inhibition [10] [%] | inhibition [11] [%] | inhibition [12] [%] | inhibition [13] [%] | inhibition [14] [%] | inhibition [15] [%] | inhibition [16] [%] | inhibition [17] [%] | inhibition [18] [%] | inhibition [19] [%] | inhibition [20] [%]
CS(=O)(=O)CCNCc1ccc(-c2ccc3ncnc(Nc4ccc(OCc5cccc(F)c5)c(C(F)(F)F)c4)c3c2)o1 | 1.61 | 3.57 | 4.82 | 2.12 | 2.08 | 1.34 | 1.93 | 2.39 | 2.88 | 1.6 | 0.81 | 3.21 | 3.35 | 1.66 | 2.48 | 3.28 | 4.67 | 2.01 | 3.32 | 3.2
COc1ccc(-c2ccncc2)cc1C(N)=O | 4.76 | 3.14 | 6.03 | 2.42 | 4.51 | 1.67 | 4.1 | 3.52 | 5.01 | 2.25 | 3.03 | 2.81 | 3.03 | 2.33 | 1.26 | 2.05 | 6.23 | 2.82 | 5.78 | 7.48
CS(=O)(=O)CCN(CC#N)Cc1ccc(-c2ccc3ncnc(Nc4ccc(OCc5cccc(F)c5)c(Cl)c4)c3c2)o1 | 1.43 | 0.1 | 0.19 | -0.47 | -0.29 | -1.25 | -1.73 | 0.79 | 0.34 | -0.25 | -0.88 | 3.63 | 0.86 | 1.72 | -1.45 | 0.78 | 3.35 | 3.45 | 0.16 | 3.89
COc1cc(C)c(NC(=O)CN(C)C)cc1Nc1nc(Nc2cccc(F)c2C(N)=O)c2cc[nH]c2n1 | 11.4 | 1.26 | 7.68 | 9.42 | 40.7 | 4.6 | 23.1 | 1.22 | 11.5 | 3.59 | 23.1 | 1.87 | -1.3 | 1.44 | 0.65 | 0.69 | 0.16 | 1.03 | 0.78 | 1.06
CCn1c(-c2nonc2N)nc2c(N3CCCC3)nccc21 | 22.2 | 3.86 | 30.6 | 0.29 | 7.82 | 0.44 | 4.5 | -0.11 | 7.05 | -0.21 | -0.13 | 0.28 | -1.03 | -2.98 | 2.83 | -0.79 | -0.02 | -0.36 | 0.11 | -8
Nc1nc(-c2ccc3c(c2)C(=Cc2cc(Br)c(O)c(Br)c2)C(=O)N3)cs1 | -0.02 | -0.52 | 2.2 | -0.32 | 4.1 | -0.26 | 1.6 | -0.77 | 1.44 | -0.07 | 2.87 | 0.99 | 0.56 | 0.38 | 2.1 | -0.67 | -0.04 | -0.3 | 6.79 | 3.28
CC1=C(C(=O)Nc2ccc3[nH]ncc3c2)C(c2ccc(Cl)c(Cl)c2)CC(=O)N1 (stereo not given) | 91.8 | 71.2 | 89.9 | 3.44 | 23.6 | 1.88 | 18.9 | 0.64 | 13.2 | 0.12 | 5.82 | 0.54 | 6.57 | 0.96 | 8.76 | 1.38 | 10.8 | 6.35 | 34.8 | 1.12
COc1cc2ncn(-c3cc(OCc4ccccc4Cl)c(C(N)=O)s3)c2cc1OC | 0.6 | -0.16 | 2.11 | 0.91 | 3.5 | 0.95 | 7.69 | 1.46 | 8.47 | 2.26 | 17.2 | 0.97 | 1.67 | 0.56 | 0.22 | 2.12 | 0.41 | 1.36 | 10.7 | 4.07
CCn1c(-c2nonc2N)nc2c(C#CC(C)(C)O)nc(OC[C@@H](N)c3ccccc3)cc21 | 37 | 7.79 | 45.9 | 2.16 | 21.4 | 3.04 | 26.8 | 0.98 | 12.9 | 2.62 | 17.5 | 0.38 | 3.01 | 2.41 | 10.3 | 43.1 | 60.4 | 26.6 | 66.9 | 4.59
CN(C)c1cc2c(Nc3ccc4nc(Cc5ccccc5)[nH]c4c3)ncnc2cn1 | 2.36 | 3.17 | 5.65 | 2.97 | 4.02 | 2.23 | 2.55 | 2.08 | 3.2 | 2.02 | 3.9 | 3.83 | 2.79 | 2.52 | 6.52 | 3.71 | 4.16 | 4.31 | 3.22 | 4.92
CCn1c(-c2nonc2N)nc2c(C#CC(C)(C)O)nc(CN3CCCC3)cc21 | 0.94 | 0.14 | 1.51 | 2.05 | 1.13 | 1.08 | 2.37 | -0.08 | 0.59 | 0.28 | 0.64 | -0.45 | 0.58 | 0.87 | -0.61 | 0.78 | 0.63 | 2.98 | 3.34 | 2.04
COc1ccc(-c2nn3ncccc3c2-c2ccnc(Nc3ccc(Cl)c(C(F)(F)F)c3)n2)cc1 | 0.16 | 0.42 | 5.75 | 1.97 | 4.11 | 1.72 | 3.67 | 0.41 | 2.22 | 0.23 | 0.85 | 1.68 | 4.61 | -2.66 | 0.76 | 2.3 | 2.89 | 2.31 | 2.56 | 0.17
Cc1ccc(C(=O)NC2CCCCC2)cc1-c1ccc(C(=O)NCC2CC2)cc1 | 1.55 | 1.31 | 1.7 | 1.59 | 0.15 | 1.12 | 0.57 | -1.41 | 0.27 | -0.04 | 1.2 | 3.14 | 2.69 | 1.32 | -1.56 | 2.99 | 0.67 | 2.86 | 0.6 | 3.32

From ChEMBL document CHEMBL1961873, “Compounds: GSK PKIS; Assays: Nanosyn kinase panel” (2012)
